# This is part of a sample that, as a whole, favours compounds with a hit. Of some 83,000 tested, about 20% had one in any assay.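 Single-dose data. Exposure time 48 hours. Values below 10 considered active.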 Calls of active or inactive are those of the source.
# Tested on: MDA-MB-468 breast
# Assay: NCI-60 one-dose screen, 48 h (100 = growth as untreated, 0 = no growth, -100 = all killed)
# Conditions: 10 µM unless noted
row,Compound,growth
1,N#CC(C#N)N=Nc1cc(Cl)ccc1Cl,120% (inactive)
2,Cc1[nH]c(=O)[nH]c(=O)c1Br,107% (inactive)
3,O=C(O)c1nn(-c2ccc(Cl)cc2)nc1N1CCCC1,86% (inactive)
4,COc1ccc2cc(-c3nc(C)c(C(C)=O)c(-c4ccc(C)cc4)n3)ccc2c1,74.4% (inactive)
5,COC(=O)CCCCCCCCC(C)c1ccc(C(C)=O)cc1 (stereo unspecified),110% (inactive)
6,Cn1c2c(Cl)c(Cl)ccc2c2cc(N)[nH]c(=O)c21,88.9% (inactive)
7,O=S(=O)(Oc1ccc(-c2ccc3sccc3c2)cc1)c1ccccc1,85.2% (inactive)
8,Cc1cc2nc3cc(C)c(N)cc3[n+](-c3ccccc3)c2cc1N,2.5% (active)
9,COc1ccc2c(O)c(/C=C3\N=Nc4nc(C)ccc43)oc2c1CC1CCNCC1,0.98% (active)
10,Cc1cccc(/C=C/c2c(C(=O)/C=C/c3ccccc3)c(C)nc3ccccc23)c1,-51.1% (active)
11,CC(=O)Nc1ccc(Sc2ccc(NC(C)=O)cc2)cc1,100% (inactive)
12,Cn1cc(C=O)c2ccccc21,100% (inactive)
13,COc1cnc2c(c1)C(=O)c1c-2n(CCCN2CCCC2)c(=O)c2cc(F)ccc12,-29.5% (active)
14,COc1ccc(/C(=C\c2cc(OC)c(OC)c(OC)c2)C(=O)Nc2nc3ccc(Cl)cc3s2)cc1,96.4% (inactive)
15,CCN1C(=O)N(c2ccccc2)C2NC(=S)N(/N=C/C=C/c3ccccc3)C21 (stereo unspecified),5.41% (active)
16,Cc1cc(O)c2c(c1)C1OC(=O)CCCCCN1C1=C2C(=O)c2cccc(OC3CC(O)C(O)C(C)O3)c2C1=O (stereo unspecified),58.3% (inactive)

# Source: PubChem BioAssay (NCI)
